The list is not random: actives were taken first. Their share in the collection is about 19%.
HT1080-NT tox = qHTS for induction of synthetic lethality in tumor cells producing 2HG: qHTS for the HT-1080-NT fibrosarcoma cell line; HT-1080-NT fibrosarcoma viability, CellTiter-Glo ATP luminescence, 48 h; Potency, µM (titrated, usually from 46.1 µM), for inactives: at the highest dose activity, negative = less viability, most hits filed as cytotoxic; 360,000 tested, 1.6% active;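 note: NT is the 2HG producing partner of a matched IDH1 knockdown line; 0% = DMSO-treated cells and -100% = media-only wells without cells; nearly all actives have a fitted effect of over 55% in size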
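750 cells/well, RPMI + 5% FBS; 2 h settle, compound pin-transfer, 48 h at 37 degrees C. CellTiter-Glo 10 min RT, luminescence. Normalized to DMSO and media-only wells.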
KB-3-1 tox = qHTS assay for MDR1-selective chemotherapeutics: Primary screen using the parental adenocarcinoma cell KB-3-1 | KB-3-1 viability, CellTiter-Glo ATP luminescence, 72 h | 400,000 tested, 1.4% active | AID 1347075, 2019 | Potency, µM (doses to about 46.1 µM), actives largely listed as cytotoxic; note: nearly all actives have a fitted effect of over 60% in size
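KB-3-1 cells, DMEM (no phenol red) + 10% FBS; compound by pin transfer, 72 h, 37 °C. Readout: CellTiter-Glo luminescence after 10 min. Data normalized, curve-fitted.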
DT40 TDP1 no CPT = qHTS for Inhibitors of human tyrosyl-DNA phosphodiesterase 1 (TDP1): qHTS in cells in absence of CPT. DT40 Tdp1-/- hTDP1 cells, no CPT, ATP luminescence, 48 h. Potency, µM (highest dose often 46.2 µM), without a hit: at the top dose activity change, negative = growth inhibition, most hits filed as inhibitors. 420,000 tested, 15% active. AID 686978, 2013; note: nearly all actives have a fitted effect of over 55% in size
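Readout: luminescence from CellTiter-Glo after 30 min in the dark at RT. Cells: DT40 Tdp1-/- with stable hTDP1, 400/well. Exposure: compounds alone, ≥48 hr, 37 °C.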
KB-V1 MDR tox = qHTS assay for MDR1-selective chemotherapeutics: Primary screen using the drug-selected MDR subline cells KB-V1 | 400,000 tested, 3.4% active | KB-V1 MDR cells viability, CellTiter-Glo, 72 h | Potency, µM (highest dose often 46.1 µM), most hits filed as cytotoxic; note: nearly all actives have a fitted effect of over 60% in size
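Luminescent ATP read-out (CellTiter-Glo, 10 min) measures survival of drug-selected KB-V1 MDR cells after 72 h, 37 degrees C compound exposure. Medium: phenol-red-free DMEM, 10% FBS. Values from fitted concentration-response curves.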
TDP1 cell CPT = qHTS for Inhibitors of human tyrosyl-DNA phosphodiesterase 1 (TDP1): qHTS in cells in presence of CPT; chicken DT40 Tdp1-/-;hTDP1 cells + 20 nM CPT, ATP luminescence, 48 h; Potency, µM (series often up to 46.2 µM), inactives show at the top dose activity change, negative = growth inhibition, hits mostly inhibitors; 420,000 tested, 12% active; note: nearly all actives have a fitted effect of over 55% in size
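Chicken DT40 Tdp1-/- cells complemented with human TDP1, 400 cells/well, exposed to compounds plus 20 nM camptothecin for at least 48 h at 37 C; viability read as ATP content by CellTiter-Glo luminescence.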
HT1080 IDH1KD tx = qHTS for induction of synthetic lethality in tumor cells producing 2HG: qHTS for the HT-1080-IDH1KD cell line; Potency, µM (highest dose often 46.1 µM), for the others: at the top dose activity, negative = toxicity, most hits filed as cytotoxic; AID 686971, 2013; HT-1080 IDH1 knockdown viability, ATP luminescence, 48 h; 360,000 tested, 2% active;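 note: 0% = DMSO wells and -100% = cell-free medium wells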
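Knockdown cells (IDH1KD HT-1080) received compounds 2 h after plating at 750 cells/well and were kept 48 h at 37 °C in 5% FBS RPMI. A CellTiter-Glo luminescence read gave % activity for curve fitting.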
An asterisk follows results filed as active; i = inactive; ? = inconclusive; nt = no result shown; ! = repeats disagree. Calls come from the whole dose curve; as a rule, active = well fitted curve in the direction sought with a large enough effect; inconclusive = small, poorly fitted or top-dose-only effect, or another doubt; inactive = no such curve, though single readings can be large; an effect the other way counts as inactive or inconclusive. Unless noted, % is set by controls: 0 for no effect and ±100 for the full control effect; potency is the fitted concentration of half-maximal effect.

SMILES	HT1080-NT tox	KB-3-1 tox	DT40 TDP1 no CPT	KB-V1 MDR tox	TDP1 cell CPT	HT1080 IDH1KD tx
N#Cc1ccc(OCC(O)CN2CCN(CC(O)COc3ccc(C#N)cc3)CC2)cc1 (stereo not drawn)	8%	i	26µM*	?	?	4%
Cc1ccc(Cl)cc1NC(=O)C1CCN(S(=O)(=O)c2cccc3nonc23)CC1	nt	i	-28%	i	-9%	nt
CC1C=CC=CC=CC=CC=CC=CC=CC(OC2OC(C)C(O)C(N)C2O)CC2OC(O)(CC(O)CC(O)C(O)CCC(O)CC(O)CC(=O)OC(C)C(C)C1O)CC(O)C2C(=O)O (stereo not drawn)	4.6µM*	4.1µM*	3.3µM*	?	4.6µM*	9.2µM*
Cc1ccc(C(C)C)c(OCCCn2c(=O)oc3ccc(C)cc32)c1	nt	i	16µM*	?	?	nt
COc1ccc(NC(c2nnc(-c3ccccc3)o2)c2ccccc2F)cc1Cl (stereo not drawn)	nt	i	-41%	i	-30%	nt
O=C(c1ccc(Cl)c(Cl)c1)c1cc(-c2ccccn2)c(N2CCOCC2)s1	-6%	i	?	4.1µM*	?	-7%
CC1CCN(C(=O)CN2C(=O)NC(C)(c3ccc4ccccc4c3)C2=O)CC1 (stereo not drawn)	4%	i	16µM*	i	18µM*	-1%
CCOC(OCC)c1cn(Cc2ccc(C(=O)c3ccccc3)cc2)nn1	?	18µM*	23µM*	?	23µM*	?
CN(C)CCCNc1nc2cc(-c3ccc(F)cc3)sc2c(=O)n1C	?	i	18µM*	i	18µM*	16µM*
Cc1cccc(CNc2ccc(C(CC(N)=O)NC(=O)c3ccccc3)cc2[N+](=O)[O-])c1 (stereo not drawn)	-1%	i	?	i	?	-1%
CCCCn1c(SCC(=O)NCCCOC)nc2c(sc3ccccc32)c1=O	nt	nt	-13%	nt	-8%	nt
O=C(CN1CCN(c2ccc(Cl)cc2[N+](=O)[O-])CC1)N1CCOCC1	12%	i	-16%	i	9%	5%
CCN1/C(=C\C=C2\C(=O)N(C)C(=S)N2C)Sc2ccccc21	19%	i	?	i	-5%	-5%
CC1(C)OC(=O)C2(Cc3ccccc3N3CCC(c4ccccc4)CC32)C(=O)O1 (stereo not drawn)	nt	i	6%	i	-3%	nt
Cc1cccc(-c2nc(=S)c3c(n2Cc2ccco2)CCCC3)c1	-3%	i	?	i	21µM*	-8%
COc1cccc(C2=CC(c3cc(OC)ccc3OC)n3nnnc3N2)c1 (stereo not drawn)	?	6.5µM*	6.5µM*	16µM*	7.3µM*	?
COc1ccc(OC)c(NS(=O)(=O)c2c(C(=O)N3CCCCCC3)c(C)n(C)c2C)c1	4%	i	9%	i	4%	6%
Cc1cc(C)c(S(=O)(=O)/N=C2\C=C(NS(=O)(=O)c3ccccc3)C(=O)c3ccccc32)c(C)c1	-6%	i	-18%	i	?	-7%
COc1cc(OC)c(Nc2nc3ccc(C(=O)c4ccccc4)cc3n3c(C)nnc23)cc1Cl	nt	i	0%	i	12%	nt
CCc1ccc(CCC(=O)N2CCN(S(=O)(=O)c3ccc(Br)cc3)CC2)cc1	-16%	i	18µM*	?	?	-22%
COc1ccccc1CNC(=O)CC(c1ccc(C)cc1)N1Cc2ccccc2C1=O (stereo not drawn)	nt	i	?	i	?	nt
